Targets with a hit are over-represented here; the source holds about 8,800 in all. About 0.5% of all pairs of compound and target were hits. Values without a mark were called inactive.
Columns and labels:
Assay in all cases: log2 fold change, soluble protein after heating vs DMSO (PISA); higher = thermal stabilisation; K562 lysate, 10 uM; active = over 0.2 and 3.5 SD of the protein, either way, in both replicates (recomputed)
[1] = compound: CCCS(=O)(=O)Nc1ccc(F)c(C(=O)c2c[nH]c3ncc(-c4ccc(Cl)cc4)cc23)c1F [vemurafenib]
Procedure, shortened: (§1)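 Pellets of K562 cells were dounce-homogenised in PBS pH 7.4 with 1 mM MgCl2, and the crude extract was held at 1 mg/mL protein for a 30 min treatment with 10 μM compound. Aliquots were heated for 3 min over 48°C-58°C and pooled before NP-40 was added to 0.5% at 4°C. The supernatant from 21,000xg for 90 min was quantified by TMTpro 16plex LC-MS/MS with channel sums equalised. Values are reported from duplicates as log-two fold change in thermal stability relative to solvent controls.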

[2] = compound: CCCS(=O)(=O)Nc1ccc(F)c(C(=O)c2c[nH]c3ncc(Cl)cc23)c1F
Procedure, shortened: as §1

[3] = compound: CCN(CCCOc1ccc2c(Nc3cc(CC(=O)Nc4cccc(F)c4)[nH]n3)ncnc2c1)CCOP(=O)(O)O [barasertib]
Procedure, shortened: as §1

[4] = compound: CC[C@@H]1C(=O)N(C)c2cnc(Nc3ccc(C(=O)NC4CCN(C)CC4)cc3OC)nc2N1C1CCCC1
Procedure, shortened: as §1

[5] = compound: CC[C@@H]1C(=O)N(C)c2cnc(Nc3ccc(C(=O)N[C@H]4CC[C@H](N5CCN(CC6CC6)CC5)CC4)cc3OC)nc2N1C(C)C [volasertib]
Procedure, shortened: as §1

[6] = compound: CCn1c(C(=O)N(C2CC2)C2CC2)cc2c3c(ncn3C)c(Nc3cc(C)n(C)n3)nc21
Procedure, shortened: as §1

[7] = compound: CCn1cc(-c2ccnc3[nH]c(-c4cccc(CN(C)C)c4)cc23)c(-c2ccc(NC(=O)N(C)C)cc2)n1
Procedure, shortened: as §1

[8] = compound: CN1CCC(CNc2ccc3ncc(-c4cccc(OC(F)(F)F)c4)n3n2)CC1
Procedure, shortened: as §1

[9] = compound: CN1CCN(CCOc2cc(OC3CCOCC3)c3c(Nc4c(Cl)ccc5c4OCO5)ncnc3c2)CC1 [saracatinib]
Procedure, shortened: as §1

[10] = compound: CN1CCN(c2nc(C3=C(c4c[nH]c5ccccc45)C(=O)NC3=O)c3ccccc3n2)CC1 [sotrastaurin]
Procedure, shortened: as §1

[11] = compound: CN1CC[C@H](c2c(O)cc(O)c3c(=O)cc(-c4ccccc4Cl)oc23)[C@H](O)C1 [alvocidib]
Procedure, shortened: as §1

[12] = compound: CN1CCc2c(c3ccccc3n2Cc2ccc(C(=O)NO)cc2)C1 [Tubastatin A]
Procedure, shortened: as §1

[13] = compound: CNC(=O)C1=CC=CC=C1NC2=NC(=NC=C2Cl)NC3=C(C=C(C=C3)N4CCOCC4)OC
Procedure, shortened: as §1

[14] = compound: CNC(=O)c1ccc(Nc2ncc(C(F)(F)F)c(NCc3nccnc3N(C)S(C)(=O)=O)n2)cc1 [defactinib]
Procedure, shortened: as §1

[15] = compound: CNc1nc(-c2ccc3c(N)n[nH]c3c2)cc(N2C[C@@H](C(=O)NC3CCCCC3)CC[C@H]2C)n1
Procedure, shortened: as §1

[16] = compound: COC(=O)N[C@@H](C)CNc1nccc(-c2cn(C(C)C)nc2-c2cc(Cl)cc(NS(C)(=O)=O)c2F)n1 [encorafenib]
Procedure, shortened: as §1

[17] = compound: COC(=O)[C@H](CCSC)NC(=O)C1=C(C=C(C=C1)NC[C@H](CS)N)C2=CC=CC=C2
Procedure, shortened: as §1

[18] = compound: COc1cc(Nc2ncc3c(n2)-c2ccc(Cl)cc2C(c2c(F)cccc2OC)=NC3)ccc1C(=O)O [alisertib]
Procedure, shortened: as §1

[19] = compound: COc1cc2nc(-c3cc(F)ccc3O)nc(N[C@@H]3CNC[C@H]3C(C)(C)O)c2cc1OC
Procedure, shortened: as §1

[20] = compound: COc1cc2ncnc(Nc3ccc(F)c(Cl)c3)c2cc1OCCCN1CCOCC1 [gefitinib]
Procedure, shortened: as §1

Chain of UniProt O95429 (O95429 whole entry, looked up): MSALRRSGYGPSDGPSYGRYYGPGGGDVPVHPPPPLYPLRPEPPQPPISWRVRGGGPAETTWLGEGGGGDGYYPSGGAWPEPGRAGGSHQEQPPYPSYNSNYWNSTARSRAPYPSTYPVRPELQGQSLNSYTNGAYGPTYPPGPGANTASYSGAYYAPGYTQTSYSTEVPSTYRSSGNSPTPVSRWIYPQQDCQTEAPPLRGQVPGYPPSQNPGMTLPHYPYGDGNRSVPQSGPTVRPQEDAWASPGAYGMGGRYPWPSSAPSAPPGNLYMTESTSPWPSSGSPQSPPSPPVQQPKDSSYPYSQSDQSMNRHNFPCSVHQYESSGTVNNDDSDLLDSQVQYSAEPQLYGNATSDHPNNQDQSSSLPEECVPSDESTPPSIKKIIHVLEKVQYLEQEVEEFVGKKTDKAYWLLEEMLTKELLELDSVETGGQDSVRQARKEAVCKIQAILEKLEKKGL
Chain of UniProt P21953 (P21953 whole entry, looked up): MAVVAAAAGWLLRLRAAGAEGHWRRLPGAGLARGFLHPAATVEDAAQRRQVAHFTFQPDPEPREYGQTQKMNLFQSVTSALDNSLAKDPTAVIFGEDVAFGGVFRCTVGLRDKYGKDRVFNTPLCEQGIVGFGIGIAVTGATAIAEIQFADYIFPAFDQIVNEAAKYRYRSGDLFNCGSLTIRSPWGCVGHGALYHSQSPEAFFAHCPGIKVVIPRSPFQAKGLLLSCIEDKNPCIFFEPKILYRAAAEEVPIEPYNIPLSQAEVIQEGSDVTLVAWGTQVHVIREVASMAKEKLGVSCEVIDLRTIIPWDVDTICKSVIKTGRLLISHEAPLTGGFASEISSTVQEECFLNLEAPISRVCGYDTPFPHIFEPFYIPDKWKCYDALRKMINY
Chain of UniProt Q86WR0 (Q86WR0 whole entry, looked up): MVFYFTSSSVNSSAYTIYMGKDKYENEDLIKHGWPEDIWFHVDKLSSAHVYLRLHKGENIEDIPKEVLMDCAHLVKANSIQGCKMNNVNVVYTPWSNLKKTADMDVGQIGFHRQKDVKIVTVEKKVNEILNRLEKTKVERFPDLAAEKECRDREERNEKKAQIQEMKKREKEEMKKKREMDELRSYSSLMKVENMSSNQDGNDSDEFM
Chain of UniProt O60826 (O60826 whole entry, looked up): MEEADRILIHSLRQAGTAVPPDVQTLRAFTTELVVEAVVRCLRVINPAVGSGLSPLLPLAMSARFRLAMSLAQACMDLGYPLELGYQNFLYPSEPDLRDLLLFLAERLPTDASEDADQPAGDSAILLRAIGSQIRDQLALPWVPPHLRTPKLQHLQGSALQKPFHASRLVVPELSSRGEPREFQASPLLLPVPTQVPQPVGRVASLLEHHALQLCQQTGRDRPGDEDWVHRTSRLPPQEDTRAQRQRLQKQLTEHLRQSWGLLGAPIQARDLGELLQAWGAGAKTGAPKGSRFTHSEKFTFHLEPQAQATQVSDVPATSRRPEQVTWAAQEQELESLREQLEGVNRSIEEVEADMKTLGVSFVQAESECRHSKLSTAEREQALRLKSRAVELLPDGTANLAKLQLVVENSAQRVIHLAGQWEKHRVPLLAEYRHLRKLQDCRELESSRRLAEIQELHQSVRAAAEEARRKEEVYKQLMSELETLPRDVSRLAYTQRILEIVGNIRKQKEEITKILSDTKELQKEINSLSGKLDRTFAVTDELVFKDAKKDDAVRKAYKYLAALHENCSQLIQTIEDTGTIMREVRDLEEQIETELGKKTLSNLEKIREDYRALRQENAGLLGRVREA
Chain of UniProt Q9H257 (Q9H257 whole entry, looked up): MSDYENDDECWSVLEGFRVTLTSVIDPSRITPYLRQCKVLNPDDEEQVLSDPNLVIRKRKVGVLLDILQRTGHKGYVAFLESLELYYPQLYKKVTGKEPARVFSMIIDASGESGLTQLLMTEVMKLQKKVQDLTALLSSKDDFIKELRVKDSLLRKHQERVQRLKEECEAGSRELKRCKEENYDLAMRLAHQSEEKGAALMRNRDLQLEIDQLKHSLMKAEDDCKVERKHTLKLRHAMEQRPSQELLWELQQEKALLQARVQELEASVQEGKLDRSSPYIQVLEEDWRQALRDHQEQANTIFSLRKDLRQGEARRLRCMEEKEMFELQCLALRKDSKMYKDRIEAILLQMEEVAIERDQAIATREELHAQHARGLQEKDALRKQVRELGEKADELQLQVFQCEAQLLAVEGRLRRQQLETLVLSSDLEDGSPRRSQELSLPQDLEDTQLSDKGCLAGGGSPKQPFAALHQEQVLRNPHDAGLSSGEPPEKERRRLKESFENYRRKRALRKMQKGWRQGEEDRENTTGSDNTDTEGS
Chain of UniProt Q9Y4P1 (Q9Y4P1 whole entry, looked up): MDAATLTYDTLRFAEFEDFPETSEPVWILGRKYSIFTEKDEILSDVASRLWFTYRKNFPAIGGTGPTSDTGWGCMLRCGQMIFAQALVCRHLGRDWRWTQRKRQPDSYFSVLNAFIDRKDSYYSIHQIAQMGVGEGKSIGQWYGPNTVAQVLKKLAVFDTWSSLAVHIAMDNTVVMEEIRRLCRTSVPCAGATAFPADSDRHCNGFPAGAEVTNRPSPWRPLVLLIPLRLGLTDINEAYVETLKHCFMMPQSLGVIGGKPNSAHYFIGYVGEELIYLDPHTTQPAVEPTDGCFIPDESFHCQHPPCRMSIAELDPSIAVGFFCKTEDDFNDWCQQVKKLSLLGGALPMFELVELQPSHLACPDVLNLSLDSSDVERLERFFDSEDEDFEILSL
Chain of UniProt P49918 (P49918 whole entry, looked up): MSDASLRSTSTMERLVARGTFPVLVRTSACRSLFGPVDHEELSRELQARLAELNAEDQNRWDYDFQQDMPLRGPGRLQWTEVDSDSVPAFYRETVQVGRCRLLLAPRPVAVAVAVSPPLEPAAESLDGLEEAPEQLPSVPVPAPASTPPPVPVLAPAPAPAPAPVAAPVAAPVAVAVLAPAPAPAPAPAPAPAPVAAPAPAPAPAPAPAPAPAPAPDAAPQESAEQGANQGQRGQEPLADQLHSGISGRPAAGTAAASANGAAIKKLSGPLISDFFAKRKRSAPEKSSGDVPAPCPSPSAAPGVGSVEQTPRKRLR

Target | log2 fold change [1] | log2 fold change [2] | log2 fold change [3] | log2 fold change [4] | log2 fold change [5] | log2 fold change [6] | log2 fold change [7] | log2 fold change [8] | log2 fold change [9] | log2 fold change [10] | log2 fold change [11] | log2 fold change [12] | log2 fold change [13] | log2 fold change [14] | log2 fold change [15] | log2 fold change [16] | log2 fold change [17] | log2 fold change [18] | log2 fold change [19] | log2 fold change [20]
BORCS5 (UniProt Q969J3) | 0.044 | 0.005 | 0.201 (active) | 0.057 | 0.027 | -0.01 | 0.075 | -0.055 | 0.013 | 0.017 | -0.012 | 0.043 | -0.001 | 0.067 | 0.032 | 0.074 | -0.09 | -0.014 | 0.01 | -0.079
CCDC25 (UniProt Q86WR0) | -0.033 | 0.008 | 0.01 | 0.027 | 0.005 | -0.023 | 0.581 (active) | -0.079 | 0.007 | -0.009 | 0.132 | 0 | -0.012 | -0.025 | 0.075 | 0.008 | 0.083 | -0.027 | -0.005 | 0.01
BAG4 (UniProt O95429) | -0.055 | 0 | 0.048 | 0.004 | -0.003 | 0.036 | -0.037 | 0.102 | 0.018 | -0.043 | 0.04 | -0.096 | -0.01 | -0.001 | 0.023 | -0.032 | 0.005 | -0.023 | 0.003 | 0.039
BCKDHB (UniProt P21953) | 0.068 | 0.032 | 0.065 | -0.102 | -0.079 | -0.064 | 0.022 | -0.02 | -0.012 | 0.129 | 0.062 | 0.011 | 0.008 | -0.008 | -0.031 | -0.074 | 0.107 | -0.019 | -0.015 | -0.024
ATG4B (UniProt Q9Y4P1) | 0.036 | 0.04 | 0.047 | 0.012 | -0.05 | 0.008 | 0.148 | -0.105 | 0.043 | 0.039 | 0.052 | -0.129 | 0.025 | 0 | -0.025 | 0 | -0.018 | 0.053 | 0.02 | -0.071
CARD9 (UniProt Q9H257) | 0.03 | 0.026 | 0.008 | 0.068 | -0.001 | 0.011 | -0.036 | 0.013 | 0.014 | -0.01 | -0.011 | -0.099 | 0.043 | 0.05 | 0.038 | -0.06 | 0.068 | -0.004 | 0.009 | -0.021
CCDC22 (UniProt O60826) | -0.054 | 0.026 | 0.052 | -0.053 | -0.013 | 0.026 | -0.027 | -0.01 | 0.01 | 0.028 | 0.024 | -0.063 | 0.012 | -0.03 | 0.009 | 0.031 | -0.029 | 0.002 | -0.009 | 0.027
CDKN1C (UniProt P49918) | -0.275 | -0.003 | -0.041 | 0.027 | -0.066 | 0.019 | 0.073 | 0.03 | -0.14 | -0.054 | -0.035 | -0.056 | 0.025 | -0.186 | -0.067 | -0.037 | -0.019 | -0.082 | 0.046 | -0.136
